Experimental data from PubChem BioAssay (NCATS).
Inconclusive results are not listed. Calls of active or inactive are those of the source. Unless noted, calls come from the whole dose curve; as a rule, active = well fitted curve in the direction sought with a large enough effect; inconclusive = small, poorly fitted or top-dose-only effect, or another doubt; inactive = no such curve, though single readings can be large; an effect the other way counts as inactive or inconclusive.

How the values were obtained:
[1] = target: Lysosomal acid glucosylceramidase (Homo sapiens) (UniProt P04062); test: Glucocerebrosidase-p2 (AID 348; in the data active = potency below about 10 µM; note: potency is the fitted concentration of half-maximal effect); details: purified GBA, blue fluorogenic substrate, 40 min
In short: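 Compounds titrated from 0.6 nM upwards against 0.2 nM enzyme in pH 5.9 citric acid/KH2PO4, taurocholate, tween-20; blue fluorogenic substrate 80 uM, 40 min room temperature, stopped and read Ex 365/Em 440 for AC50.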

[2] = AP1 Signaling Pathway (AID 357; active = well fitted curve in either direction with a large enough effect, not every such curve was filed as active;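 note: ME-180 reporter cells stimulated with EGF at its EC50 level; % is set by controls: 0 for no effect and ±100 for the full control effect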); details: ME-180 AP-1-bla reporter, EGF-induced, beta-lactamase ratio, 5 h; at 7.69 µM (top of the series) unless noted
In short: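 A ratiometric CCF4 readout (405 nm excitation; 460 and 530 nm emission) quantified AP-1-driven beta-lactamase in ME-180 cells after 5 h with compound and EC50 EGF; AC50 values were derived for activators and inhibitors.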

[3] = target: Cytochrome P450 1A2 (Homo sapiens) (UniProt P05177); test: p450-cyp1a2 (AID 410; calls by dose curve; note: potency is the fitted concentration of half-maximal effect;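 for activity change, negative = inhibition: -100% = full effect of reference inhibitor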); details: recombinant CYP1A2, luciferin-ME demethylation, luminescence; series mostly up to 57 µM
In short: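 Inhibition was calculated relative to 57 uM furafylline (full inhibition). The reaction used human CYP1A2 at 20nM with Luciferin-ME at its Km, 100uM, driven by an NADPH-regenerating system for 60 min at room temperature.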

[4] = NFAT Signaling Pathway (AID 444; active = well fitted curve in either direction with a large enough effect, not every such curve was filed as active;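 note: carbachol stimulus at about its EC50 of 1 µM final; % is set by controls: 0 for no effect and ±100 for the full control effect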); details: Jurkat NFAT-bla M1, carbachol, beta-lactamase ratio, 5 h; at 7.69 µM (top of the series) unless noted
In short: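 Jurkat cells carrying an NFAT-driven β-lactamase reporter and co-transfected muscarinic M1 receptor were treated with compound plus carbachol (1 uM final, an EC50 level) for 5 h at 37 °C. CCF4 loading followed for 1 h at RT; 460/530 nm ratio gave %activity.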

[5] = Stat Signaling Pathway (AID 446; active = well fitted curve in either direction with a large enough effect, not every such curve was filed as active;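 note: ME-180 cervical cancer cells given 40 pM IL-6 alongside compound; SIE-controlled beta-lactamase reporter measured as 460/530 nm FRET emission ratio; % is set by controls: 0 for no effect and ±100 for the full control effect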); details: ME-180 SIE beta-lactamase reporter, IL-6 stimulated, 5 h; at 7.69 µM (top of the series) unless noted
In short: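 ME-180 SIE-bla cells; overnight plating; cpd + IL-6 40 pM, 5 h, 37 C; LiveBLAzer 2.5 h RT; 460/530 nm emission ratio. Normalized to 300 pM IL-6 and 125 nM JAK inhibitor controls.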

[6] = target: Glucocorticoid receptor (Homo sapiens) (UniProt P04150); test: GR-GFP Redistribution (AID 450;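 active = compounds whose dose series gives a full or clear partial fitted curve of increased nuclear translocation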; note: potency is the fitted concentration of half-maximal effect); details: U2OS GR-GFP nuclear translocation, laser cytometry, 2 h
[7] = target: Glucocorticoid receptor (Homo sapiens) (UniProt P04150); test: GR-EFC Redistribution (AID 451; calls by dose curve; note: potency is the fitted concentration of half-maximal effect); details: CHO-K1 GR-EFC translocation, beta-gal luminescence, 2 h
In short: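 CHO-K1 cells stably expressing nuclear-localized β-gal enzyme acceptor and GR fused C-terminally to the enzyme donor fragment; ligand-driven nuclear translocation restores β-gal by complementation. Compounds titrated up to 46 uM final, 2 h at 37 °C; luminescence read.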

[8] = target: Mitogen-activated protein kinase 10 (Mus musculus) (UniProt Q61831); test: JNK3 AlphaScreen Assay (AID 530; active = well fitted curve in either direction with a large enough effect, not every such curve was filed as active;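 note: kinase came from lysate of stimulated human HepG2 cells; signal reports phosphorylation of biotinylated GST-cJun 1-79 at Ser73 with 10 µM ATP; % is set by controls: 0 for no effect and ±100 for the full control effect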); details: JNK3 lysate, c-Jun phosphorylation; series mostly up to 57.1 µM
In short: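 JNK3 came from HepG2 lysates pre-activated with IL-1beta and TNF-alpha and phosphorylated biotinylated GST-cJun (1-79) at 10 uM ATP, pH 7.6, room temperature. Compounds were titrated. AlphaScreen signal used anti-phospho-cJun (Ser73) antibody.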

[9] = target: 3',5'-cyclic-AMP phosphodiesterase 4B (Homo sapiens) (UniProt Q07343); test: qHTS Assay for Inhibitors of PDE-IV (AID 607; active = well fitted activation curve with a large enough effect in the main read-out, with a control signal flat, not every such curve was filed as active; note: % of control where 0% means no effect); details: HEK293 ACTOne CNG channel cells, membrane potential fluorescence; series mostly up to 22.9 µM
In short: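 ACTOne HEK293 cells carry a modified cAMP-gated CNG channel and express endogenous PDE4; plated 1000 cells/well, compounds up to 22.9 uM final. Membrane-potential dye fluorescence (ex 535/em 590) was read; parental cells received 10 uM forskolin + 100 uM RO 20-1724.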

[10] = qHTS Assay for Lipid Storage Modulators (AID 1519; calls by dose curve); details: Drosophila S3 cells, BODIPY lipid droplet/cell ratio, laser cytometry, cells loaded with oleic acid; for activity change, negative = inhibition: at 57.5 µM (top of the series)
In short: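 Cells seeded at 5,000 per well were treated with compounds over a concentration series and loaded with oleic acid (400 uM, as added). Lipid droplet fluorescence (488 nm excitation, 500-530 nm channel) was read by laser-scanning cytometry and normalized to 20 uM Triacsin C.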

[11] = target: Dual specificity protein kinase CLK4 (Homo sapiens) (UniProt Q9HAZ1); test: qHTS Assay for Inhibitors of CDC-like Kinase 4 (Kinase-Glo Assay) (AID 1770); details: recombinant Clk4, Kinase-Glo ATP depletion luminescence; series mostly up to 66.7 µM; note: nearly all actives have a fitted effect of over 65% in size; note: potency is the fitted concentration of half-maximal effect
In short: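 Luminescent ATP-depletion read-out (Kinase-Glo) after 4.5 h room-temperature reaction of Clk4 (25 nM final) with RS peptide (100 uM) and ATP (1 uM), pH 7.5 Tris buffer with MgCl2 and DTT.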

[12] = target: Dual specificity protein kinase CLK4 (Homo sapiens) (UniProt Q9HAZ1); test: qHTS Assay for Inhibitors of CDC-like Kinase 4 (ADP-Glo Assay) (AID 1771); details: recombinant CLK4, ADP-Glo luminescence; series mostly up to 80 µM; note: nearly all actives have a fitted effect of over 70% in size; note: potency is the fitted concentration of half-maximal effect
In short: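 Kinase reaction: Clk4 at 25 nM, RS repeat peptide substrate at 100 uM, ATP at 1 uM, 1 hr, room temperature. Product ADP detected as luciferase signal via ADP-Glo.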

[13] = target: Dual specificity protein kinase CLK4 (Homo sapiens) (UniProt Q9HAZ1); test: qHTS Assay for Inhibitors of CDC-like Kinase 4 (ADP-FP Assay) (AID 1795); details: Transcreener ADP fluorescence polarization; series mostly up to 50 µM; note: nearly all actives have a fitted effect of over 60% in size; note: potency is the fitted concentration of half-maximal effect
In short: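 Kinase activity was measured as ADP production using Transcreener orange tracer (4 nM) and ADP antibody (1 ug/mL) fluorescence polarization, with ADP calculated from a calibration curve. The 1 h reaction contained 6.25 nM Clk4, 1 uM ATP and 100 uM RS peptide at pH 7.5 with Mg2+.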

[14] = target: Ubiquitin carboxyl-terminal hydrolase 1 (Homo sapiens) (UniProt O94782); test: Inhibitors of USP1/UAF1: Pilot qHTS (AID 504865); details: purified USP1/UAF1, Ub-rhodamine cleavage fluorescence; series mostly up to 54.9 µM;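 note: rhodamine fluorescence freed from ubiquitin-rhodamine substrate followed over time; top concentration of the series differs between compounds; % is set by controls: 0 for no effect and ±100 for the full control effect; nearly all actives have a fitted effect of over 35% in size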
In short: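 Deubiquitinase activity followed as kinetic rhodamine fluorescence release from 150 nM Ub-Rho. 1 nM USP1/UAF1 with compound, after 15 min room-temperature preincubation, in HEPES pH 7.8 buffer containing TCEP, EDTA, BSA and Tween-20.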

[15] = Primary qHTS for small molecule stabilizers of the endoplasmic reticulum resident proteome: Secreted ER Calcium Modulated Protein (SERCaMP) assay (AID 1508630); details: SH-SY5Y GLuc-SERCaMP (Gaussia luciferase released on ER calcium loss) secretion, thapsigargin, luminescence; series mostly up to 38.4 µM; note: % is set by controls: 0 for no effect and ±100 for the full control effect
In short: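 GLuc-SERCaMP-expressing SH-SY5Y cells, pretreated 16 h with compound, are challenged with thapsigargin to empty ER calcium stores; after 4 h, coelenterazine is added directly to the medium and luminescence is imaged.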

[16] = target: Rap guanine nucleotide exchange factor 3 (Homo sapiens) (UniProt O95398); test: Confirmatory qHTS for antagonist of cAMP-regulated guanine nucleotide exchange factor 3 (EPAC1) (AID 1645880); details: EPAC1 Rap1B-BODIPY-GDP exchange, fluorescence; series mostly up to 115 µM;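 note: plate controls were DMSO only for no effect and full effect of the ATA control for full effect; nearly all actives have a fitted effect of over 55% in size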
In short: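 Nucleotide exchange uses 100 nM EPAC1, 250 nM RAP1B-BODIPY-GDP and 50 uM GDP, with compounds in a concentration-titration series. After 5 min at room temperature, fluorescence (480 nm ex/540 nm em) is read every 5 min for 30 min. Data are normalized to control ATA and DMSO.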

[17] = target: Rap guanine nucleotide exchange factor 3 (Homo sapiens) (UniProt O95398); test: Confirmatory qHTS for agonist of cAMP-regulated guanine nucleotide exchange factor 3 (EPAC1) (AID 1645881); details: EPAC1 Rap1B BODIPY-GDP exchange fluorescence, 100% = cAMP control response; series mostly up to 154 µM;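 note: EPAC1 catalysed release of BODIPY-GDP from Rap1B seen as fluorescence loss; nearly all actives have a fitted effect of over 75% in size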
[18] = target: Rap guanine nucleotide exchange factor 4 (Homo sapiens) (UniProt Q8WZA2); test: Confirmatory qHTS for agonist of cAMP-regulated guanine nucleotide exchange factor 4 (EPAC2) (AID 1645884); details: EPAC2 GEF activity, Rap1B-BODIPY-GDP fluorescence, percent relative to cAMP agonist control; series mostly up to 154 µM;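 note: nucleotide exchange releases bodipy-GDP from Rap1 and this lowers its fluorescence; % is set by controls: 0 for no effect and ±100 for the full control effect; nearly all actives have a fitted effect of over 65% in size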
[19] = target: Rap guanine nucleotide exchange factor 4 (Homo sapiens) (UniProt Q8WZA2); test: Confirmatory qHTS for antagonist of cAMP-regulated guanine nucleotide exchange factor 4 (EPAC2) (AID 1645885); details: EPAC2 Rap1B-BODIPY-GDP exchange fluorescence, biochemical; series mostly up to 114 µM; note: % is set by controls: 0 for no effect and ±100 for the full control effect; nearly all actives have a fitted effect of over 25% in size
[20] = target: Cytochrome P450 3A4 (Homo sapiens) (UniProt P08684); test: qHTS Assay for Activators of Cytochrome P450 3A4 (AID 885); details: recombinant CYP3A4, Luciferin-PPXE luminescence, 60 min; series mostly up to 57.1 µM; note: nearly all actives have a fitted effect of over 65% in size
In short: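 20nM CYP3A4 + 25uM Luciferin-PPXE (=KM), 200mM KPO4; cpd 10 min RT; NADPH regen, 60 min RT; stop w/ detection buffer, 20 min; luminescence. Normalized to 57 uM ketoconazole.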

[21] = measured here: cell count channel max response
[22] = measured here: lipid channel max response

Sequence of Rap guanine nucleotide exchange factor 3 (Homo sapiens) (O95398 whole entry, looked up): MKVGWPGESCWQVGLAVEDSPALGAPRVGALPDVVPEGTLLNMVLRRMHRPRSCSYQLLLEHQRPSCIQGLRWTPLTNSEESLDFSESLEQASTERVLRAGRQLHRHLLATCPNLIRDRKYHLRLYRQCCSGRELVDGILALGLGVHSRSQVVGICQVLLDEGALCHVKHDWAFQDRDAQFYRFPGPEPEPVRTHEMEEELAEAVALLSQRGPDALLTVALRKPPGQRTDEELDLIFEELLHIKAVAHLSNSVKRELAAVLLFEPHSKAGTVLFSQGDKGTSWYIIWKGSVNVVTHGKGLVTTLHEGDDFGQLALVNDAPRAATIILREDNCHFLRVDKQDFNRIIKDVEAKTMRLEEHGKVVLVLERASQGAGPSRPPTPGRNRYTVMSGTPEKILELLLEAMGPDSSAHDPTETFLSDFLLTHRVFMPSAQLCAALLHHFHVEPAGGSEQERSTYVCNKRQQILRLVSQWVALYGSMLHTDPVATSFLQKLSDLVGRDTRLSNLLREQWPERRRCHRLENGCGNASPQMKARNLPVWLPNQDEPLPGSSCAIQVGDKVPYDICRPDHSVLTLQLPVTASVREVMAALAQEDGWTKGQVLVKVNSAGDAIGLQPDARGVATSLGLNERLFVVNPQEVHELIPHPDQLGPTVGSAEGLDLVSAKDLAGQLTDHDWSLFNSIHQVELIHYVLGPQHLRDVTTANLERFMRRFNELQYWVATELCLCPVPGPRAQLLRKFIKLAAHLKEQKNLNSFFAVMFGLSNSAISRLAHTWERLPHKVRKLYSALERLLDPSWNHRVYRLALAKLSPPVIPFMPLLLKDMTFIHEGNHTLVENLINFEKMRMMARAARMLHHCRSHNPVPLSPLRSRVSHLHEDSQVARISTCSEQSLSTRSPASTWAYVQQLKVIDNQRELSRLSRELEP
Sequence of Rap guanine nucleotide exchange factor 4 (Homo sapiens) (Q8WZA2 whole entry, looked up): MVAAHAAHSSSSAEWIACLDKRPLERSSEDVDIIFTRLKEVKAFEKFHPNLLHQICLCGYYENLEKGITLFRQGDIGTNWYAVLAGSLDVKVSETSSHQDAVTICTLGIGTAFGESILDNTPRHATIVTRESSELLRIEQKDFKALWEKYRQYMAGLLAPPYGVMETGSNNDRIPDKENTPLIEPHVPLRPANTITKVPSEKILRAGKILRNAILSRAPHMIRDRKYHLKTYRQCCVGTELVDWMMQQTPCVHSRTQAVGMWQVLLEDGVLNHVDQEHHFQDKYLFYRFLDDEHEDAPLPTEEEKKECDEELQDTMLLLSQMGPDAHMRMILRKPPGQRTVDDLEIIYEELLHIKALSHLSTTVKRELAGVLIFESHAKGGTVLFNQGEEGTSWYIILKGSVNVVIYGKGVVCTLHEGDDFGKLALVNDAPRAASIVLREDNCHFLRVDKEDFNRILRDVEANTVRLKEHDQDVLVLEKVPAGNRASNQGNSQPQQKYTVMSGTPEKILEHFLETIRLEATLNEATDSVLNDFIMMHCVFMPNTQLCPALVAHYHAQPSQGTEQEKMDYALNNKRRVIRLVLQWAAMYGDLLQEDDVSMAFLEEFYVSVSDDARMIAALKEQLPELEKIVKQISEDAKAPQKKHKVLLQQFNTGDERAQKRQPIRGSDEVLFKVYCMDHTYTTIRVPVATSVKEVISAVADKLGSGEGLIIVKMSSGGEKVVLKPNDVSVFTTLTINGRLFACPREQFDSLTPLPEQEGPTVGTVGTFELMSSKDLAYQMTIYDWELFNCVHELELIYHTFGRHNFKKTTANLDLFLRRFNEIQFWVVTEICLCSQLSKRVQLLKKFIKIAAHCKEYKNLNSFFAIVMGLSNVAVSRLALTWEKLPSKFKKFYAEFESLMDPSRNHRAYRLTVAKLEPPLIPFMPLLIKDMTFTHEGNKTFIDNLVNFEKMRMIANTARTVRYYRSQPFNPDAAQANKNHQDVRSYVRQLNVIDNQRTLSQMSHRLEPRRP
Sequence of Cytochrome P450 1A2 (Homo sapiens) (P05177 whole entry, looked up): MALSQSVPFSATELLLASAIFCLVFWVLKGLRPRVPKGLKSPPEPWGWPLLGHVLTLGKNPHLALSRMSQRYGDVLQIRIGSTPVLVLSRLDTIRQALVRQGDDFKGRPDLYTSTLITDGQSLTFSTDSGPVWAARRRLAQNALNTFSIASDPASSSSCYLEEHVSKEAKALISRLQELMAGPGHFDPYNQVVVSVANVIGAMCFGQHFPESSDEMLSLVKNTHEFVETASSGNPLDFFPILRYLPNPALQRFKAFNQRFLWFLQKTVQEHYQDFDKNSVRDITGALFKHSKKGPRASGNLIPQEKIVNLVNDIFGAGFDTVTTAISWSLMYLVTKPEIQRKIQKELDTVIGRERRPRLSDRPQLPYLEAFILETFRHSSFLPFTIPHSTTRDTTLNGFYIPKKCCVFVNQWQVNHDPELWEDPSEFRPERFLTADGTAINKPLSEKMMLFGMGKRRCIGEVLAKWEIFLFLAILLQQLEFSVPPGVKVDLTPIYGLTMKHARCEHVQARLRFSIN
Sequence of Glucocorticoid receptor (Homo sapiens) (P04150 whole entry, looked up, the tested form may be a part): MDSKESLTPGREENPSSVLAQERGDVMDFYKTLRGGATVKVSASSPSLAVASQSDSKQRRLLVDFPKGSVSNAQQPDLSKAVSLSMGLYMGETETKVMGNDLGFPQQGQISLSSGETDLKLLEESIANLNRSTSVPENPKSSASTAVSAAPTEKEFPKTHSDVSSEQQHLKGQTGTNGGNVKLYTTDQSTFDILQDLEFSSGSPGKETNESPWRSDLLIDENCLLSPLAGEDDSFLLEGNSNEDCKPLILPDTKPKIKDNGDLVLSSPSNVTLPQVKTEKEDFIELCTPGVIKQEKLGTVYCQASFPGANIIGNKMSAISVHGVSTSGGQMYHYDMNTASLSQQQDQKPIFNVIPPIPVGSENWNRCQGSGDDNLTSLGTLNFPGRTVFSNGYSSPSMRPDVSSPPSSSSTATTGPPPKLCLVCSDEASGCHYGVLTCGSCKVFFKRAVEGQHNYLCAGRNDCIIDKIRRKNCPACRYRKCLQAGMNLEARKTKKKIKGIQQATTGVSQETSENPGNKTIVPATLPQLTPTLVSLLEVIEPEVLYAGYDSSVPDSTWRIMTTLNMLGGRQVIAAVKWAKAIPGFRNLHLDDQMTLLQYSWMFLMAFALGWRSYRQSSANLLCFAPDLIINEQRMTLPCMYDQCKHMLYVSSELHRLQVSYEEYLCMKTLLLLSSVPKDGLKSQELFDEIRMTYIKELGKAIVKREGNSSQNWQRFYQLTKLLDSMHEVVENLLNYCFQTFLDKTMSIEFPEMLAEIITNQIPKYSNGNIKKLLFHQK
Sequence of Lysosomal acid glucosylceramidase (Homo sapiens) (P04062 whole entry, looked up): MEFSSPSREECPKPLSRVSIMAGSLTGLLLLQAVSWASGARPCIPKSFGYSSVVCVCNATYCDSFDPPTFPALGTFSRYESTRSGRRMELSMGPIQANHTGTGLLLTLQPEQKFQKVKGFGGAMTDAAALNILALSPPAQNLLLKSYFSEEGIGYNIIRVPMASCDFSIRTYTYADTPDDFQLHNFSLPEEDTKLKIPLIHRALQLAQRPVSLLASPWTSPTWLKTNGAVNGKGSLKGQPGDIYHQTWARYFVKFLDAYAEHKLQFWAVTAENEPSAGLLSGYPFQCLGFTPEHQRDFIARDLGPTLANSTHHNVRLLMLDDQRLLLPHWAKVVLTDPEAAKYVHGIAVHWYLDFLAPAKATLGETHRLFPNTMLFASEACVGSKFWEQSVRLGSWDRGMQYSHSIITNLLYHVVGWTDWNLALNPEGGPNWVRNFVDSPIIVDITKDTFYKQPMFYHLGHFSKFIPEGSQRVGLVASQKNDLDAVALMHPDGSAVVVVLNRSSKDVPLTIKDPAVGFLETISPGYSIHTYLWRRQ
Sequence of Dual specificity protein kinase CLK4 (Homo sapiens) (Q9HAZ1 whole entry, looked up): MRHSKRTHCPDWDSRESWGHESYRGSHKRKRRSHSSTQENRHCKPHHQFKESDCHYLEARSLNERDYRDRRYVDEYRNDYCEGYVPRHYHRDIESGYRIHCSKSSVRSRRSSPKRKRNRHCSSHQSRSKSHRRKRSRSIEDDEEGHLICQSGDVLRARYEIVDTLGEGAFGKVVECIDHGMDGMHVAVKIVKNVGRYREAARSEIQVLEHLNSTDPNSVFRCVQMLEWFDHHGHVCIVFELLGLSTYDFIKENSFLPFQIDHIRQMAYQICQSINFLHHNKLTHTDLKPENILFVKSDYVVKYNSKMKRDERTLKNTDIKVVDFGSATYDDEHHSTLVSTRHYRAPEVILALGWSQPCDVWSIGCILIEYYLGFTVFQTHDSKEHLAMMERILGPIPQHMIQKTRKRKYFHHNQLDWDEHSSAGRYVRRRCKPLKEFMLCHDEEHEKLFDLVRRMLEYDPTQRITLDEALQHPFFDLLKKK
Sequence of 3',5'-cyclic-AMP phosphodiesterase 4B (Homo sapiens) (Q07343 whole entry, looked up): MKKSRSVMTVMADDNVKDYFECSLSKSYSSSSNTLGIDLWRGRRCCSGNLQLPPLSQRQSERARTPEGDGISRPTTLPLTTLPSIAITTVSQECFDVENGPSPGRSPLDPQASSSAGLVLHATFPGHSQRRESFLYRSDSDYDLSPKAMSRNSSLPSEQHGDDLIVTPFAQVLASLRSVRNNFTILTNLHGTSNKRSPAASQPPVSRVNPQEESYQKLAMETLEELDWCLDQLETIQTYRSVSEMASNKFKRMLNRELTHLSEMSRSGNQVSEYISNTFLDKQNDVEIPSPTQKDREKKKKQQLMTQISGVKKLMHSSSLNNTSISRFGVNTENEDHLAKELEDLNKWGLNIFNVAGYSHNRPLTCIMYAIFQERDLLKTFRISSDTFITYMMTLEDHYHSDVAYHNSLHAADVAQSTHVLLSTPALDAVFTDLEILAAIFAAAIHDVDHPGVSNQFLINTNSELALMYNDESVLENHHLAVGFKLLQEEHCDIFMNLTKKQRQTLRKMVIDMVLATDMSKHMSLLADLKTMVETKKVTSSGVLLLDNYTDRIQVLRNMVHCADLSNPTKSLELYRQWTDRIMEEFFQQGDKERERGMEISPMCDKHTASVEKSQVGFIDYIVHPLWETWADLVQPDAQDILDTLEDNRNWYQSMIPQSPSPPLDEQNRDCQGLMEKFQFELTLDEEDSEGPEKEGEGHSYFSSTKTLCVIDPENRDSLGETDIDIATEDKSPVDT

COc1ncc2ncc(=O)n(C[C@H]3CCCO3)c2n1
3.18%: max response [10, 21]
inactive: Potency [1] > 11.4 µM | activity change, negative = inhibition [2] -16.2% | activity change, negative = inhibition [4] 4.03% | activity, negative = inhibition [5] -8.8% | Potency [6] > 9.22 µM | Potency [7] > 46 µM | outcome [8] | Potency [9] | activity change, negative = inhibition [10] 4.31% | Potency [11] | Potency [12] | Potency [13] | Potency [14] | Potency [15]
6.83%: max response [10, 22]
active: Potency [3] 15.8 µM

COCCn1c(=O)c(CCc2ccccc2)nc2cnc(Nc3cccc(OC)c3)nc21
22%: max response [10, 21]
inactive: Potency [1] > 11.4 µM | activity change, negative = inhibition [2] 13.2% | activity change, negative = inhibition [4] 5.55% | activity, negative = inhibition [5] 0.869% | Potency [6] > 9.22 µM | Potency [7] > 46 µM | outcome [8] | activity change, negative = inhibition [10] -3.18% | Potency [15] | Potency [16] | outcome [17] | outcome [18] | Potency [19]
18.9%: max response [10, 22]

COCC(=O)N1CCC2(CC1)CCN(C(=O)Nc1cccc(C#N)c1)CC2
inactive: Potency [1] > 11.4 µM | activity change, negative = inhibition [2] -4.8% | Potency [3] | activity change, negative = inhibition [4] -11.9% | activity, negative = inhibition [5] -4.23% | Potency [7] > 46 µM | outcome [8] | Potency [9] | activity change, negative = inhibition [10] 1.13% | Potency [15] | Potency [16] | outcome [17] | outcome [18] | Potency [19]
4.41%: max response [10, 22]
4.68%: max response [10, 21]

C[C@@H]1C(=O)CC2C(C)(C)CCC[C@]2(C)[C@@]1(O)CCc1ccoc1 (some centres not stated)
inactive: Potency [15]

CS(=O)(=O)Nc1cccc(-c2ccc3ncnc(N4CCNCC4)c3c2)c1
22.6%: max response [10, 22]
active: Potency [3] 12.6 µM | Potency [11] 6.31 µM | Potency [12] 15.8 µM | Potency [13] 5.01 µM
18.2%: max response [10, 21]
inactive: Potency [1] > 11.4 µM | activity change, negative = inhibition [2] -1.37% | activity change, negative = inhibition [4] 23.1% | activity, negative = inhibition [5] -16.8% | Potency [6] > 46 µM | Potency [7] > 46 µM | outcome [8] | Potency [9] | Potency [20] | activity change, negative = inhibition [10] 5.65% | Potency [14] | Potency [15]
